Screening data deposited in PubChem BioAssay by National Center for Advancing Translational Sciences (NCATS).
AmpC inh no detg – inhibitors of E. coli AmpC beta-lactamase without detergent | actives 0.52% (n = 330,000) | P00811 | AmpC nitrocefin hydrolysis, absorbance 480 nm, 0.0001% Triton | AID 485341 | Potency, µM (series often up to 57.1 µM), for inactives: top-dose activity change, negative = inhibition, usual class: inhibitors;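 further: plate controls were no compound for no effect and no enzyme for full effect; nearly all actives have a fitted effect of over 20% in size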
Target sequence (P00811 whole entry, looked up): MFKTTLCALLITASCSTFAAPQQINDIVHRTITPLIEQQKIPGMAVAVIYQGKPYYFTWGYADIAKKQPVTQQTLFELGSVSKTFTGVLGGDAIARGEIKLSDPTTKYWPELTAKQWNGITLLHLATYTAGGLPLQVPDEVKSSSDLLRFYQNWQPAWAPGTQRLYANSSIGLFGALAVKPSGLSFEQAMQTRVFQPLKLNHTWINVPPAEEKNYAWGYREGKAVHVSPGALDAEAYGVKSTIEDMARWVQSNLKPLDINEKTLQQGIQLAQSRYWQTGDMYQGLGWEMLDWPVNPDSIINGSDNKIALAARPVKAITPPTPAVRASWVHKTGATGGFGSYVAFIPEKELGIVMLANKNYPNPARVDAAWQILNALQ
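20 mM phosphate pH 7.0 + 0.01% (detergent screen) or 0.0001% Triton X-100; 5.3 nM AmpC reagent; cpd preinc 15 min RT; nitrocefin (800 uM stock) to start; A480 q20 s × 4 min; Activity was normalised to no-enzyme and no-compound control wells.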
Sm TGR block – inhibitors of Schistosoma mansoni thioredoxin glutathione reductase; Q962Y6; purified TGR, DTNB reduction, TNB absorbance 405 nm; Potency, µM (doses to about 114 µM), for inactives: at the top dose activity change, negative = inhibition, hits mostly inhibitors; actives 3% (n = 360,000); further: nearly all actives have a fitted effect of over 60% in size
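Kinetic colorimetric format: TGR-catalysed, NADPH-driven DTNB reduction monitored via TNB absorbance. Enzyme dispensed at 20 nM; compound exposure 15 min at room temperature before reaction start.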
AmpC inh detg – blocks E. coli AmpC beta-lactamase in detergent assay; AmpC hydrolysis of nitrocefin, absorbance 480 nm, 0.01% Triton; Potency, µM (highest dose often 114 µM), without a hit: top-dose activity change, negative = inhibition, actives largely listed as inhibitors; actives 0.041% (n = 370,000); P00811;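 further: 0% = no-compound wells and -100% = no-enzyme wells; nearly all actives have a fitted effect of over 25% in size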
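AmpC (5.3 nM in the dispensed reagent) in 20 mM phosphate pH 7.0 with 0.01% (detergent screen) or 0.0001% Triton X-100 was preincubated with compounds for 15 min at room temperature. Nitrocefin was then added from an 800 uM solution, and hydrolysis was followed at 480 nm.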
Starred values were filed as active, the others as inactive; u = inconclusive; x = no result shown; [ ] = dose if it differs, or a comment. A selection: hits, their analogues and other compounds. The true share with any hit is near 3.3%. The call rests on the fitted dose curve; in most records, active means well fitted curve in the direction sought with a large enough effect; inconclusive means small, poorly fitted or top-dose-only effect, or another doubt; inactive means no such curve, though single readings can be large; an effect the other way counts as inactive or inconclusive. Unless noted, on the % scale 0 is the no-effect control and ±100 the full control effect; potency means the concentration at half of the fitted maximal effect.

SMILES | AmpC inh no detg | Sm TGR block | AmpC inh detg
COc1ccc(OC)c(S(=O)(=O)N2CCN(c3c(C)cccc3C)CC2)c1 | 40µM* | u | u
COc1ccc(NC(=O)CN(Cc2ccccc2)S(C)(=O)=O)cc1 | -2% | 4% | 8%
Cc1[nH]c2ccccc2c1/C=N/NC(=O)c1cccc(S(=O)(=O)Nc2cccc(C(F)(F)F)c2)c1 | 4.5µM* | x | -7%
Cc1nc([N+](=O)[O-])c(SCC(N)=O)n1Cc1ccccc1 | -12% | 0% | -4%
CC1(C)CC(=O)C(C=NCCN2CCN(C(=O)Cc3ccc(F)cc3)CC2)=C(O)C1 | 20% | u | -19%
CN1OC[C@@H]2COc3ccc4ccccc4c3[C@@H]21 | -2% | 2% | u
COc1cc(/C=C/C(=O)OCC(=O)NCc2ccco2)ccc1O | -22% | 28µM* | -19%
Cc1ccc(C(=O)O)cc1N1C(=O)c2cccc3c([N+](=O)[O-])ccc(c23)C1=O | -24% | 14µM* | -9%
CCS(=O)(=O)c1ncc(Cl)c(C(=O)N(Cc2ccccc2)Cc2ccco2)n1 | x | 8.9µM* | -2%
CC1(C)Cc2c(c(-c3ccco3)[nH]c(=O)c2C#N)CS1 | -15% | 32µM* | -14%
COc1ccc(-c2nc(CS(=O)CC(=O)NCc3ccccc3Cl)c(C)o2)cc1OC (configuration not stated) | x | -21% | 8%
O=C(CSc1ccc(Cl)cc1)Nc1ccc(-c2nc3ccccc3[nH]2)cc1 | -45% | -3% | -8%
CCS(=O)(=O)CCSc1nc2ccccc2s1 | -4% | 0% | -8%
COc1ccc(CCNC(=O)C2CC(c3cccc([N+](=O)[O-])c3)=NO2)cc1 (configuration not stated) | -1% | -4% | -2%
COC(=O)c1nc2nc(-c3cccs3)cc(C(F)(F)F)n2n1 | -12% | -1% | 1%
CCOc1ccc(NC(=O)NC2CCS(=O)(=O)C2)cc1 (configuration not stated) | -12% | -10% | 1%
CCCCC1(c2ccc(F)cc2)NC(=O)N(CC(=O)N2CCN(C(=O)c3ccco3)CC2)C1=O (configuration not stated) | 80% | -3% | -3%
CCCc1cc(=O)oc2c(CN3CCN(C)CC3)c(O)c(Cl)cc12 | -4% | u | -22%
CCOC(=O)NC(=O)CSc1ccccn1 | -2% | 0% | -13%
CCOc1ccc(NS(=O)(=O)c2ccc(C(=O)NCC(c3ccc(OC)cc3)N3CCOCC3)cc2)cc1 (configuration not stated) | 117% | -2% | 0%
O=S(=O)(NCC(c1ccco1)S(=O)(=O)c1cccs1)c1ccccc1 (configuration not stated) | x | 0.2µM* | 0%
COc1cc(C=C2C(=O)NC(=O)NC2=O)ccc1OS(=O)(=O)c1ccccc1[N+](=O)[O-] | -16% | 2.8µM* | -12%
CN1CCCC(C(=O)c2ccc(Cl)cc2)C1 (configuration not stated) | -35% | 35µM* | -6%
O=S(=O)(c1ccc(Cl)cc1)c1nc(-c2ccccc2F)oc1NCc1ccccc1 | x | -3% | 10%
Cc1ccc(S(=O)(=O)/N=C(\Sc2ccccc2)c2ccccc2)cc1 | -16% | 7.9µM* | -8%
SMILES | AmpC inh no detg | Sm TGR block | AmpC inh detg
O=C(CNC(=O)c1cccc(Br)c1)N/N=C/c1cc(Br)cc(Br)c1O | 11µM* | -18% | 5%
Cn1c(C(=O)N2CCC(C(=O)NCc3ccccc3)CC2)cc2sccc21 | 83% | 1% | -10%
O=C(Cn1cc(SCc2cccc(Cl)c2)c2ccccc21)N1CCOCC1 | 192% | 7% | 17%
O=C(CN1CCOCC1)c1ccc2cc[nH]c2c1 | -17% | u | -1%
O=C(O)c1ccc(-n2ncc3c2/C(=C/c2cccc([N+](=O)[O-])c2)CC3)cc1 | -32% | -23% | u
COc1ccc(OC)c(C2CC(=O)N(c3cccc(C)c3)C3=C2C(=O)OC3)c1 (configuration not stated) | x | -9% | -6%
CN(C)CCCN1C(=O)c2cccc3c([N+](=O)[O-])ccc(c23)C1=O | 0% | 28µM* | -3%
COc1ccc(Cn2c(N)c(C(=O)NCc3ccco3)c3nc4ccccc4nc32)cc1OC | 130% | 35µM* | u
CCCc1[nH]nc2c1C(c1cc(OC)cc(OC)c1)C(C#N)=C(N)O2 (configuration not stated) | -19% | 25µM* | -6%
CC(C)Oc1ccc(CNC(=O)Cn2ccc3cc(S(=O)(=O)N4CCCC4)ccc32)cc1 | -35% | 8% | -14%
COc1ccc(-n2c(CCC(=O)O)ccc2-c2ccc(F)cc2)c(OC)c1 | -21% | 45µM* | -10%
O=C(Nc1nnc2n1CCS2)c1ccco1 | -17% | 5% | -9%
O=C(Nc1cc(C(F)(F)F)ccc1Cl)c1cccc(N2C(=O)CCC2=O)c1 | 17% | -21% | -3%
COc1cccc(=O)c2c(C)n(-c3cc(C)cc(C)c3)c(C)c12 | 86% | 0% | -2%
Cc1ccc(-c2cc(C(=O)O)c3cc(Br)ccc3n2)s1 | -22% | u | -1%
CC(OC(=O)CNS(=O)(=O)c1ccc2ccccc2c1)C(=O)N(C)c1ccccc1 (configuration not stated) | 73% | 13% | 0%
CCCCCCn1cnc2c(c1=O)c1nc3ccccc3nc1n2/N=C/c1ccco1 | -11% | 14µM* | -7%
COC(=O)c1ccc(Cn2cc(/C=C\[N+](=O)[O-])c3ccccc32)o1 | -41% | -30% | -5%
CN1C(=O)C(CC(=O)NCCc2ccccc2)N(NC(=O)c2ccc(Cl)cc2)C1=S (configuration not stated) | 27% | 13% | 5%
C[n+]1ccccc1/C=C/c1ccc([N+](=O)[O-])cc1 | -17% | -27% | -5%
COc1ccc(-c2cn3c(n2)sc2cc(C(=O)Nc4ccc(C)c(C)c4)ccc23)cc1 | x | 29% | 14%
COc1ccc(S(=O)(=O)N(C)C)cc1NC(=O)Cc1c[nH]c2ccccc12 | 22µM* | 1% | -12%
Cc1ccc(-c2cc(C(=O)N/N=C/c3ccc([N+](=O)[O-])o3)c3ccccc3n2)o1 | -49% | 40µM* | u
CC(C)(C)c1ccc(S(=O)(=O)N2CCN(CC(=O)N3CC(=O)Nc4ccccc43)CC2)cc1 | 69% | u | -3%
OC(CNc1ccccc1)Cn1ccc2ccccc21 (configuration not stated) | u | x | 4%
SMILES | AmpC inh no detg | Sm TGR block | AmpC inh detg
COc1ccc(CCNC(=S)NC(=O)c2ccccc2)cc1OC | 46% | 50µM* | 3%
CC(C)N1CCc2c(sc(NC(=O)c3ccc(S(=O)(=O)N4CCCCC4C)cc3)c2C(N)=O)C1 (configuration not stated) | 133% | -16% | 13%
O=C1c2ccccc2C(Nc2ccc(F)c(Cl)c2)N1Cc1ccco1 (configuration not stated) | -16% | 13µM* | u
CCc1nn(CC(=O)N2CCCCC2)c(=O)c2cc3sccc3n12 | x | -1% | 1%
Cc1cc(C(=O)COC(=O)C(C)NC(N)=O)c(C)n1Cc1ccco1 (configuration not stated) | -15% | 2% | 2%
COc1ccc(-c2ccc(CCC(=O)O)n2C(C)C)cc1 | -34% | u | u
CC(=O)Oc1cccc(N2C(=O)c3cccc4c([N+](=O)[O-])ccc(c34)C2=O)c1 | -2% | 1% | -14%
C=CCNC(=O)C1CC2Cn3c(nc4ccccc43)C2N1C (configuration not stated) | -14% | u | 5%
COc1ccc(NC(=O)CC(C)S(=O)(=O)c2cc3c(cc2C)NC(=O)CO3)cc1OC (configuration not stated) | x | 1% | -2%
CC(=O)NC1C(=O)N=C(SCC(=O)Nc2ccc(C(F)(F)F)cc2Cl)NC1=O (configuration not stated) | -27% | -15% | 3%
O=C(CSc1ccc(-c2ccccn2)nn1)NCc1ccc(Cl)cc1 | -21% | 6% | 9%
